Source: the supplement of paper PMC11417369
Over roughly 25,000 sequences, “ln(normalized median fluorescence intensity)” has its median near 7.1; the highest 2% begin near 10. This is one part of a sample in which the highest values are shown more often than they occur.

system: PfSIP2 AP2 domain 1 (GST-tagged); experiment: gcPBM binding intensity (ln(normalized median fluorescence intensity)); higher = stronger DNA binding
Summary of the method: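 The highest Masliner-normalised natural-log median intensity across replicate spots of either probe orientation is reported as binding intensity. GST-tagged P. falciparum DNA-binding domains expressed in E. coli were applied for 1 h to an Agilent 4 × 180k array of primer-extended double-stranded 36-bp intergenic genomic probes plus negative controls, and bound protein was detected with Alexa488 anti-GST antibody and scanned at 488 nm.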

| Sequence | gcPBM binding intensity (ln) |
| --- | --- |
| AAATTATGCATCGAGGTGCGTCTTAAAATATAGTGG | 10.3 |
| GATAATCAGAATGGGGTGCAAAGAAAAAAAAAAAAA | 11.3 |
| TTTTTTAAAAGAAAATAAAAAATAAGCATAATATGA [CACACA_negctrl_site1574] | 7.06 |
| TGTAGTCTGGAGAAAAGTACACAGTATCTGGTAGCT [XGTACX_site2012] | 6.95 |
| TTTTAAATTTTTTAAAGTACACGTCGAAAAGGTATA [XGTACX_site76] | 7.93 |
| AGATATATATATAGGTGTACTGGAATGAAATTGTTT [XGTACX_site8200] | 6.94 |
| ACAAAAAGTTACATACGTACGTAAAATTGTAATAAA [XGTACX_site2358] | 6.96 |
| CATTTGCACACGCACACACACATAAAAAGAAAAATA [CACACA_site6297] | 7.71 |
| AATAATAAAAAAAGTGCACACACATAATATATATAT [CACACA_site9100] | 10.6 |
| ATTATATATATTTATGCACACAAAATATATTATATA [CACACA_site9244] | 7.56 |
| TTTTTTTGTTAAAAGGTGCTAATATATATAAGTGCT | 9.03 |
| ATATTCTTGTTTAATACACACTGTAGTATTATATAT [CACACA_site4400] | 7.17 |
| TTTTGTCAACATTTTTATATTAGGTCTTGAACGATT [GTGCAC_negctrl_site72] | 6.9 |
| TTAAATATTTTTAGAGTGCATGTAATAAAAATATAA [GTGCAC_site9414] | 10.2 |
| TTTAAAAAATAATATTGTACTATTCTCCCAATTTCT [XGTACX_site7079] | 6.57 |
| TTTTTGTTACCTATTGTGCACTTCATATAAATTAAA | 10.8 |
| ATATTATATATATACACACACACATGCATGCACATA [CACACA_site7917] | 8.98 |
| TAAAAATAATTTGCATGTACATAGGTCGATGTATTT [XGTACX_site1357] | 7.08 |
| ATATGGAATGATCATAGTACATAATTTAAAATTTTA [XGTACX_site3568] | 6.74 |
| ATCTATTTCTATTGTTGTACTTATTTTTCATTGTTT [XGTACX_site6942] | 7.27 |
| TTCAAACATATTAATTGTACATACAACAAAACCATG [XGTACX_site5149] | 7.13 |
| GTGTATTTTCTGCGCACACACATGCAAAAAGAAATA [CACACA_site1148] | 8.26 |
| GTTTAACTGTTTTATACACACAATGTATACAATAAA [CACACA_site2959] | 7.02 |

| Sequence | gcPBM binding intensity (ln) |
| --- | --- |
| AATTATATGAAATAAACACACATATGTAATATTACA [CACACA_site1928] | 6.76 |
| TATAATGTATGTAGTGCACACCTCTATAATATATTA [CACACA_site8560] | 10.3 |
| ATAAAAATTGATTATACACACGCGCACCCACAACAA [CACACA_site3536] | 11.2 |
| GGAAAAAATATATGCACACCCCCCAAAAAAAAAAAA [CACACA_site2222] | 9.73 |
| CCTTTCACATATAATACATGCATTATTATATATGAA [TGCATGCA_site287] | 7.51 |
| AAAATTAAAAAAATAAATACATTATATAATTAAAAA [CACACA_negctrl_site1426] | 6.77 |
| ATATCAATTTTTGGTGGTACGTAGGAAGTTTCAGAA [XGTACX_site6881] | 7.4 |
| AATTTTGTATAGGTATCACACATGAAATATATTATT [CACACA_site5526] | 6.98 |
| AATGTACCCACACCCACACACAAACAAATATATATA [CACACA_site2751] | 7.47 |
| TAACAATTAATAAAAGGTACACTTGAATATGCACCA [XGTACX_site2717] | 10.5 |
| AAAAGTAACAAAGCTACACACATTTAAATAAACATA [CACACA_site1421] | 6.94 |
| GATTTTTAAAATATCACACATAAAAAAAAAAAAAAA [CACACA_site5516] | 6.96 |
| ATAGTTTTATATAAATGTACAAATGATTTCAAATAG [XGTACX_site8236] | 7.08 |
| AAAAAAAATTATGAAGTGCATTAGTGAATTTGATTG | 9.16 |
| ATCAAAATTGTCATTACACACCTTTATTTTTATAAT [CACACA_site5071] | 7.12 |
| TATATTATCAAAATGGTGCAATAATTTCTATATTAT [GTGCAC_site9772] | 9.9 |
| TTAATCCACAGACACACACACACAAAATAAAATACA [CACACA_site244] | 7.22 |
| AAGTATAGTCTTACATATATATATATATATATATAT [GTGCAC_negctrl_site280] | 9.42 |
| AAAGGTTCACATTATATAGTTATGTAATATATATGT [CACACA_negctrl_site542] | 6.84 |
| TCTATATAATACCAATGTACATAGTTTTAAGCATAA [XGTACX_site1889] | 6.93 |
| CCTTTATAAAAAAGTAGTACACAATGAATTTATAAT [XGTACX_site5523] | 7.1 |
| TATACAATATAAAATACACACGCACCCAAAAAAAAA [CACACA_site9174] | 10.4 |
| TATTTTATATGATAGGTGCATTTTTTTTTTTTTTTT [GTGCAC_site9757] | 10.8 |

| Sequence | gcPBM binding intensity (ln) |
| --- | --- |
| AAAAAAAAAAAATACGTGCACTATGATATATTATAT | 10.3 |
| ACACATTATAACAAGGTGCAATTTTTATACACATGT [GTGCAC_site9866] | 10.4 |
| ATCATATTTATGTTGGTGCATTATACATAAAGTTTA [GTGCAC_site9574] | 10.2 |
| ATATATATTATATGCACACTAATAAGACTATTTAAA [CACACA_site3554] | 9.68 |
| AACACATAATAAAATTGTACCCAACATTTCTTTTGA [XGTACX_site8061] | 6.96 |
| AATCATAAACATTATGCACACAAAAATAAAAAAAAA [CACACA_site8289] | 7.36 |
| AGACAATTTTTTAGTACACACATATAGATATATAAA [CACACA_site6832] | 7.39 |
| GCAAATCATGCTATGGTGCATATGTAAGATGAGCAT | 10.6 |
| ATATGTACAAGTTATACACACATGTACAGTTATATA [CACACA_site6706] | 7.11 |
| AATTTAATATAATGCACACATAAAAAAAAAAAAAAA [CACACA_site123] | 7.42 |
| ATATATAATTAATTTTGTACACATAAAAAAAAAAAT [XGTACX_site6647] | 7.25 |
| AATGTGCAAACAAACTGTACTTTTTTTTTTTTTTTT [XGTACX_site928] | 7.84 |
| ATATTATATATATACACACACACATGCATGCACCTA [CACACA_site106] | 11.1 |
| GTACATATATACATTACACACGGTTTGATTTAAAAA [CACACA_site3379] | 7.26 |
| AAAATTAGATTATGCACACACACTTAAAAATAATAA [CACACA_site1975] | 8.5 |
| TTTAATTTATATTTTGTGCACATCTTATTATATATA [GTGCAC_site9630] | 9.58 |
| TAATCATTTTAGCTTACACACAAAATTTTGTTATAA [CACACA_site2939] | 6.93 |
| AATAATGAAAAATCAAATAACCTAAATTACAACTGT [XGTACX_negctrl_site65] | 6.91 |
| TATATATATATGTGCACACATAATAAAAAAAAAAAT [CACACA_site3831] | 9.49 |
| ATTAAATGCACATATACACACACCCAATTTTAAGTT [CACACA_site3049] | 7.4 |
| TCTGTAAATACGTGCACACACAAATCACAAATGTGA [CACACA_site330] | 9.89 |
| TGCATTTTACTTGTTACACACATATAAAATTAACCA [CACACA_site7387] | 7.11 |
| GAAAAAAAAAAAAATACACACAAATTGGTATATAAC [CACACA_site6315] | 6.75 |

| Sequence | gcPBM binding intensity (ln) |
| --- | --- |
| TTTAATTGATAATGAAGACAATTATATGCATCCAAA [TGCATGCA_negctrl_site138] | 6.79 |
| TTTAATCATATGTTATATAATAAGCCCCCCCCCCAA [CACACA_negctrl_site486] | 10.2 |
| ATTTTCATGATAAAGGTGCAATTATTTTTATAAGAA | 10.8 |
| TTAAGTAGTACATACACACACATATACAAAAAGAAA [CACACA_site3972] | 7.3 |
| TTTATTTGTTCATGCGTGCACTTGATAACAATGTAC [GTGCAC_site9561] | 9.9 |
| ATTTTTTTTTTTTTTTGTACGAATAATATGTATGAA [XGTACX_site5318] | 7.12 |
| GTTACTGCATACATAACACACATATTCAAAACCCAT [CACACA_site5856] | 7.13 |
| TTAATATTGTATTTCACACATAATTTAATATACTCA [CACACA_site5678] | 6.87 |
| AAAAATAAAGAAACAGGTACGCATATATTAAGATAT [XGTACX_site8097] | 7 |
| TACATGTATAATATAATACACACTATATAATATACA [CACACA_site2239] | 6.92 |
| TTATGGTGCAACATTATGCACACCGTTAAATAACTA [CACACA_site3846] | 11.9 |
| TATATATATATGTGCACACATATATAATATGTATAA [CACACA_site715] | 9.37 |
| TTTGGATAAAAAATATGTACACACATATAGATATCT [XGTACX_site5660] | 6.9 |
| TAGAATAAGATAGATATACACACCATTATAAATATA [CACACA_site2500] | 6.78 |
| GTTATATTTAAAATAGTGCAATAAAAATAATAATAT | 8.42 |
| TAAAAACAAAAATGTTGTACATAATATAAAACAATT [XGTACX_site6380] | 7.04 |
| GTACATTGTAAGGATGGAAAAGCTAAACATTATAAT [XGTACX_negctrl_site339] | 6.99 |
| TTAAAAATGTGTGTGCGTACATAATATTTCGAAAAA [XGTACX_site8197] | 7.03 |
| TAAATTGGTGCAAAGTGTACATATATATCTTTCCTA [XGTACX_site5458] | 11.4 |
| ATATATATTATATAGTGTACCTATGTATAATAATAT [XGTACX_site1683] | 7.16 |
| ATTTCATATGGTCAACGTACTCATGCATCCCTCCTT [XGTACX_site437] | 6.86 |
| GTCCTTCATCATATTTAACACACAGAGAAAAAGCGG [CACACA_site7979] | 7.68 |
